Hit rate of the full screen: of about 310,000 compounds, about 2,200 (0.71%) showed an effect of 50% or more. The effect is printed as a negative number. This is one part of a sample in which strong results are shown more often than they occur.

human ether-à-go-go-related gene (hERG) potassium channel, sequence (Q12809 whole entry, looked up): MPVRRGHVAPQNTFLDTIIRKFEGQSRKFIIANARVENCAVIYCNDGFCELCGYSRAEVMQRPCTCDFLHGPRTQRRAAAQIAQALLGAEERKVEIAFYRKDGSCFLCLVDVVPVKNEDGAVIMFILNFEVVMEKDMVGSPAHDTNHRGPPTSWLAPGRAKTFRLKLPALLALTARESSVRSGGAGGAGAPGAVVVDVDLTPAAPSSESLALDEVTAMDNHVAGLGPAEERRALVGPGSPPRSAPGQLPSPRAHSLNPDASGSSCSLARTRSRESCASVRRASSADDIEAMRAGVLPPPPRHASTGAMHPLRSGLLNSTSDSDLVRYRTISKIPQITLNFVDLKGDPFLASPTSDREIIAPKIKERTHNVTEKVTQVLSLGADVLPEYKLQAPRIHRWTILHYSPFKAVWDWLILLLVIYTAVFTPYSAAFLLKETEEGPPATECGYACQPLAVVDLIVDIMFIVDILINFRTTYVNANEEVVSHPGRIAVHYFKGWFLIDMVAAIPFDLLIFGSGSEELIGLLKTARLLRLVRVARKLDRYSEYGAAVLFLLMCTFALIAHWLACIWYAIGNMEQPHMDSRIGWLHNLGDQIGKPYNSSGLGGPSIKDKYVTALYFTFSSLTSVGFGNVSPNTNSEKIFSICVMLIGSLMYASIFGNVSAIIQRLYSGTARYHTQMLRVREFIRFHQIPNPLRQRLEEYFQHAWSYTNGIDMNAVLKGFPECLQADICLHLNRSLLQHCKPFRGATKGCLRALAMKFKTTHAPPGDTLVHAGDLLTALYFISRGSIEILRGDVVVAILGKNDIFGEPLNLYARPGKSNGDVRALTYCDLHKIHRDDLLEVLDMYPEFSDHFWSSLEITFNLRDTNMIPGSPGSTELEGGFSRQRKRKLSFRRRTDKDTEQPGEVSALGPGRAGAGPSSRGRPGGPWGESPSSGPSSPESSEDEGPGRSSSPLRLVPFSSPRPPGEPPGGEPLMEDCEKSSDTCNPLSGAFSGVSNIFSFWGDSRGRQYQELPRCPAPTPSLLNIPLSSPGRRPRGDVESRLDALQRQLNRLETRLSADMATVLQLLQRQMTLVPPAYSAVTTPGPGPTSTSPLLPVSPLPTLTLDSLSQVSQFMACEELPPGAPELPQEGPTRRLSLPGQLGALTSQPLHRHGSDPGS

This test addresses human ether-à-go-go-related gene (hERG) potassium channel (human, UniProt Q12809). Kind of test: primary screen, population patch clamp on CHO cells stably expressing hERG; higher = less effect of the substance.
As to `O=C(Nc1cnccn1)c1ccncc1`, the “hERG current change (%, negative = inhibition) at 1uM” value amounted to -8.03%. With `COc1ccc(S(=O)(=O)N2CCN(C(=O)CN3C(=O)NC(C)(C)C3=O)CC2)cc1` the figure was 14%; with `CCN1CCN(C(=O)Cn2ncc3c2-c2ccccc2OC3)CC1`, 0.123%.

Turning to `CCOC(=O)N1CCN(c2cc(=O)n(-c3ccc(C)cc3)c(=O)[nH]2)CC1`, the “hERG current change (%, negative = inhibition) at 1uM” value is reported as -8.88%. With `CN1C2C=C(N(CCc3c[nH]c4ccccc34)C(=O)c3ccc(Cl)cc3)CC1CC2.Cl` (stereo not drawn) the figure was -41.4%; with `CCN1C(=O)/C(=C2\C=Cc3cc(C)ccc3N2CC)OC1=S`, 14%; with `O=C1C=C(O)C(n2cncn2)C(c2ccc(F)cc2)C1` (stereo not drawn), -9.66%. With `CCN(C(=O)CSc1nc2ccccc2c(=O)n1Cc1ccc(C)cc1)C1CCS(=O)(=O)C1` (stereo not drawn) the figure was -71.4%; with `CN(CC(=O)NCc1ccccc1)Cc1ccc(Cl)cc1`, 2.36%; with `Cc1onc(NC(=O)NC(=O)c2c(F)cccc2Cl)c1Br`, 10.4%.

As to `COc1ccccc1C(=O)NC(=O)CSc1nncn1C`, the “hERG current change (%, negative = inhibition) at 1uM” value is 18.2%. Then `CCOC(=O)N1CCC(N2C(=O)c3ccccc3C2Nc2c(C)cccc2C)CC1` (stereo not drawn), with -57.6%; and `COc1ccc(NS(=O)(=O)c2ccc(NS(C)(=O)=O)cc2)cc1`, with 6.82%; and `COCCNC(=O)C(OC(=O)c1cc2oc(C)cc2n1C)C(C)C` (stereo not drawn), with 7.23%.

In the case of `Cc1ccc(N2CCN(CC(O)COc3ccc([N+](=O)[O-])cc3)CC2)cc1` (stereo not drawn), the “hERG current change (%, negative = inhibition) at 1uM” value was -65.4%. With `CCOC(=O)C1CCCN(Cc2nc(N)nc(Nc3ccc(C)cc3)n2)C1` (stereo not drawn) the figure was -47.6%.

With `CSc1nnc2c3cc(C)ccc3n(Cc3ccccc3)c2n1`, the “hERG current change (%, negative = inhibition) at 1uM” value is 10.3%.

Consider `Fc1ccc(Cn2nnc(-c3ccc(Cl)cc3)n2)cc1`, for which the “hERG current change (%, negative = inhibition) at 1uM” value is recorded as 11.5%. With `C=CCn1c(=N)c(C(=O)NCCCOC)cc2c(=O)n3cccc(C)c3nc21` the figure was -64.2%; with `O=C(NCc1ccc(F)cc1)C(=O)NCC1OCCN1C(=O)c1cccs1` (stereo not drawn), 3.51%. As for `O=C(NCCN1CCOCC1)c1cc2cc(Br)ccc2oc1=O`, the “hERG current change (%, negative = inhibition) at 1uM” value amounted to 0.63%. For `COCCN(CCOC)S(=O)(=O)c1ccc(C(=O)NC2CCN(Cc3ccccc3)CC2)cc1.Cl`, the “hERG current change (%, negative = inhibition) at 1uM” value came out at -1.24%.

For `OCCC1CN(Cc2cccn2-c2ccccn2)CCN1Cc1ccccc1` (stereo not drawn), the “hERG current change (%, negative = inhibition) at 1uM” value was -61.4%.

Take `CCOCCCn1c(=N)c(S(=O)(=O)c2ccc(C)cc2)cc2c(=O)n3cc(C)ccc3nc21`: the “hERG current change (%, negative = inhibition) at 1uM” value was 16.1%. Turning to `COc1ccc(-n2c(=O)c3c4c(sc3n3c(=S)[nH]nc23)CCC4)cc1`, the “hERG current change (%, negative = inhibition) at 1uM” value is on record as 9.01%.

Take `COc1ccc(N2CC(C(=O)Nc3ccccc3N3CCCC3)CC2=O)c(OC)c1` (stereo not drawn): the “hERG current change (%, negative = inhibition) at 1uM” value was 8.29%. Turning to `Cl.O=[N+]([O-])c1ccc(OCC(O)CNC2CCCC2)cc1` (stereo not drawn), the “hERG current change (%, negative = inhibition) at 1uM” value was -30.3%. With `COC(=O)c1ccc(CN2CCC(CO)(Cc3cccc(OC)c3)CC2)cc1` the figure was -45.3%; with `COc1cc(/C=N/NC(=O)c2ccc(N(C)S(=O)(=O)c3ccccc3)cc2)cc(OC)c1OC`, 10.6%; with `O=C(CCC(=O)N1CCOc2ccc(Cl)cc21)NCCCN1CCOCC1`, 12.5%. On to `O=[N+]([O-])c1ccc(CN2CCN(Cc3c[nH]c4ccccc34)CC2)cc1`, for which the “hERG current change (%, negative = inhibition) at 1uM” value was -73.7%. `COc1cc2c(cc1OC)CN(CC(=O)Nc1ccc(Cl)cc1Cl)CC2`: the “hERG current change (%, negative = inhibition) at 1uM” value is listed as 2.03%. On to `O=C(Nc1ccccc1N1CCN(C(=O)c2ccc(Cl)cc2)CC1)c1ccc2c(c1)OCO2`, for which the “hERG current change (%, negative = inhibition) at 1uM” value is recorded as -5.35%. Then `Cc1ccc(C(=O)N2CCN(CCNC(=O)C(=O)NC(C)C)CC2)cc1`, with 7.95%; and `OC(COCc1ccc(Cl)cc1)CN1CCN(CC(O)COCc2ccc(Cl)cc2)CC1` (stereo not drawn), with -67.5%.

`Clc1ccc(C[n+]2c(-c3ccccc3)cc(-c3ccccc3)cc2-c2ccccc2)cc1.[O-][Cl+3]([O-])([O-])[O-]`: the “hERG current change (%, negative = inhibition) at 1uM” value is given as -25.5%.

In the case of `O=C(N/C(=C\c1ccco1)C(=O)N1CCCC1)c1ccccc1`, the “hERG current change (%, negative = inhibition) at 1uM” value came to 14.4%. As for `Nc1nc(CSc2nnnn2-c2ccc(Cl)cc2)nc(N2CCOCC2)n1`, the “hERG current change (%, negative = inhibition) at 1uM” value is reported as 11.5%. With `O=C(NCC(=O)N1CCN(C/C=C/c2ccccc2)CC1)c1ccc(OC(F)F)cc1` the figure was -50.4%; with `CCn1c(SCC(=O)c2cc(C)n(-c3ccc(C(=O)OC)cc3)c2C)nnc1-c1cccnc1`, 1.88%. With `CCN1C(=C(C#N)C#N)C=Cc2cc(C)ccc21` the figure was 14.9%; with `Cc1nn2c(NCCOCCO)c3c(nc2c1-c1ccccc1)CCC3`, -9.29%; with `Cc1cccc(NC(=O)c2c(F)c(F)c(F)c(F)c2F)c1`, -0.482%. As to `COc1cc(Nc2c3c(nc4ccccc24)CCCC3)cc(OC)c1OC`, the “hERG current change (%, negative = inhibition) at 1uM” value is -48.3%. With `C/C(CC(=O)NCc1ccco1)=N\NC(=O)C(c1ccccc1)c1ccccc1` the figure was 6.69%; with `Cc1ccc(Nc2nc(N)nc(CN3CCN(Cc4ccc5c(c4)OCO5)CC3)n2)c(C)c1`, -70.5%. With `COCC(=O)N1CCCC(C(=O)c2ccc(-c3ccccc3)cc2)C1` (stereo not drawn) the figure was 0.927%. Turning to `COc1ccc(CN2CCC(n3nccc3NC(=O)CCCc3ccccc3)CC2)cc1C`, the “hERG current change (%, negative = inhibition) at 1uM” value is recorded as -67.3%. With `CC(=O)N1CCC(O)(c2cccc(C(F)(F)F)c2)CC1` the figure was 8.78%.

In the case of `O=C(/C=C/c1ccco1)Nc1cccc(S(=O)(=O)N2CCOCC2)c1`, the “hERG current change (%, negative = inhibition) at 1uM” value stood at -5.85%. Then `Cc1cc(C)c(CN2CCN(Cc3ccc(C)o3)C(CCO)C2)c(-n2cccn2)c1` (stereo not drawn), with -70.9%. With `Cc1ccccc1SC1CCN(Cc2nc(C3CC3)no2)CC1` the figure was -1.23%.

Consider `Cn1c(=O)c2c(nc(N3CCCC3)n2C)n(C)c1=O`, for which the “hERG current change (%, negative = inhibition) at 1uM” value is on record as 12.6%. On to `COc1ccccc1/C(C)=N/NC(=S)NCc1ccccc1`, for which the “hERG current change (%, negative = inhibition) at 1uM” value is 0.32%.

For the compound `Br.CCCCCCCCCCn1c2c(c(=N)c3c1CCC3)CCC2`, the “hERG current change (%, negative = inhibition) at 1uM” value is -71.7%. Then `Cc1ccc2cc(C#N)c(N3CCN(C(=O)c4ccccc4)CC3)nc2c1`, with -6.89%; and `OCCC1CN(Cc2cccn2-c2ncccn2)CCN1CCc1ccccc1` (stereo not drawn), with -44.6%. Then `CCCN1CCC(=O)N([C@H](COc2ccccc2)c2ccccc2)CC1`, with -76.5%. Then `CN(C)CCCN=Cc1c(O)n(Cc2ccccc2)c(=O)c2ccccc12`, with -25.5%; and `COc1ccccc1N1CCN(C(=O)c2cc(=O)c3ccc(C)cc3o2)CC1`, with 1.21%. On to `O=C1CCN(Cc2ccccc2)CCN1[C@H](CSc1ccccc1)c1ccccc1`, for which the “hERG current change (%, negative = inhibition) at 1uM” value stood at 2.25%. As for `CC(C)S(=O)(=O)N1CCN(c2ccnc3cc(Cl)ccc23)CC1`, the “hERG current change (%, negative = inhibition) at 1uM” value was -55.2%. Then `COc1cccc(CN(C)CC2CCCN(CCc3ccc(Cl)cc3)C2)c1OC` (stereo not drawn), with -3.32%; and `Cl.Clc1ccc(CN2C3=NCCCN3c3ccccc32)cc1`, with -54.3%; and `COc1ccccc1C(=O)Nc1ccc2nc3n(c(=O)c2c1)CCCC3`, with -2.02%.

For `Cc1nc(NC(=O)c2ccccc2[N+](=O)[O-])sc1C(=O)N(C)C`, the “hERG current change (%, negative = inhibition) at 1uM” value is 16.4%. With `COc1ccc(NC(=O)C2CCC(C)(C(=O)O)C2(C)C)cc1` (stereo not drawn), the “hERG current change (%, negative = inhibition) at 1uM” value is recorded as 11.1%. Then `O=c1[nH]c(=O)n(CCC2=CCCCC2)c(O)c1C=NCc1cccnc1`, with 9.06%; and `C=CCn1c(SCC(=O)NNC(=O)Nc2cccc(Cl)c2)nnc1-c1ccccc1`, with 6.04%; and `O=C(N/C(=C/c1ccccc1)C(=O)N1CCOCC1)c1ccc([N+](=O)[O-])cc1`, with -19.6%. With `CCc1ccc(-n2nc3cc(C)c(N)cc3n2)cc1` the figure was 13.3%. Then `Cc1nnsc1C(=O)N1CCCC(N2CCN(c3ccc(F)cc3)CC2)C1` (stereo not drawn), with 12.3%; and `COc1ccc(-c2cc(=[NH+]c3ccccc3)c3cc(C)ccc3o2)cc1.[O-][Cl+3]([O-])([O-])[O-]`, with 14%. On to `N#C/C(=C/c1ccc(-c2ccc(C(=O)O)c(Cl)c2)o1)C(=O)NCC1CCCO1` (stereo not drawn), for which the “hERG current change (%, negative = inhibition) at 1uM” value was determined as 10.3%. With `Cc1ccc(/C=C2/C(=O)NC(=O)N(CCc3ccc(F)cc3)C2=O)o1` the figure was 2.54%. With `CNC(=O)c1cc2cc(OC)ccc2oc1=O` the figure was -4.3%; with `CCOC(=O)CCc1c(C)nc2cc(-c3ccc(F)cc3)[nH]n2c1=O`, 8.2%. On to `CN1C(=O)c2oc3ccccc3c(=O)c2C1c1ccncc1` (stereo not drawn), for which the “hERG current change (%, negative = inhibition) at 1uM” value worked out at 5.81%.

Consider `C/C(=N/NC(=O)c1cccnc1)C1=C(O)CC(C)(C)CC1=O`, for which the “hERG current change (%, negative = inhibition) at 1uM” value is 18.4%.

For the compound `CCN(CC)C(=O)CSc1nnc(-c2ccccn2)n1-c1ccc(C)c(C)c1`, the “hERG current change (%, negative = inhibition) at 1uM” value was found to be -4.22%. With `COc1ccc(CC(=O)Nc2c(C(=O)N3CCN(c4ncccn4)CC3)oc3ccccc23)cc1` the figure was -21.4%.

Source of the values: PMC4336329 (PLoS ONE, 2015).
